Source: PubChem BioAssay
Only some compounds are listed: those with a hit (about 6.6% of all), similar ones and a draw of the others.
HepG2 tox-1 – kills HepG2 cells in TGF-b inhibitor counter-screen. HepG2 CAGA-GFP viability, ATP luminescence, 18 h. Potency, µM (doses to about 46.1 µM), inactives show top-dose activity change, negative = cytotoxicity, most hits filed as cytotoxic. actives 0.76% (n = 410,000). AID 588856
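HepG2 CAGA-GFP cells (1000/well, DMEM with 1% FBS) received compound, then TGF-beta at 500 pg/mL final, and were incubated 18 hours at 37 degrees C. Viability was read by CellTiter-Glo luminescence. Media-only wells were set as complete cell-killing and DMSO as no toxicity.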
HT1080NT lethal – kills 2HG-producing HT-1080-NT fibrosarcoma cells; Potency, µM (doses to about 46.1 µM), for the others: at the highest dose activity, negative = less viability, actives largely listed as cytotoxic; actives 1.6% (n = 360,000); HT-1080-NT fibrosarcoma viability, CellTiter-Glo ATP luminescence, 48 h;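 further: NT is the 2HG producing partner of a matched IDH1 knockdown line; 0% = DMSO-treated cells and -100% = media-only wells without cells; nearly all actives have a fitted effect of over 55% in size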
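Fibrosarcoma NT cells, 750 per well in 5% FBS RPMI, were exposed to compound for 48 hours. Viability: CellTiter-Glo luminescence.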
KB-V1 MDR tox – KB-V1 MDR subline cytotoxicity; KB-V1 MDR cells viability, CellTiter-Glo, 72 h; Potency, µM (highest dose often 46.1 µM), actives largely listed as cytotoxic; actives 3.4% (n = 400,000); AID 1347076; further: on the % scale 0 is the no-effect control and ±100 the full control effect; nearly all actives have a fitted effect of over 60% in size
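KB-V1, DMEM (no phenol red) + 10% FBS; cpd pin-transferred, titration series; 72 h, 37 degrees C; CellTiter-Glo, luminescence. Data normalized, curve-fit.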
HT1080 IDH1KD tx – kills HT-1080 cells with IDH1 knockdown | HT-1080 IDH1 knockdown viability, ATP luminescence, 48 h | Potency, µM (titrated, usually from 46.1 µM), inactives show top-dose activity, negative = toxicity, usual class: cytotoxic | actives 2% (n = 360,000);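 further: 0% = DMSO wells and -100% = cell-free medium wells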
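HT-1080-IDH1KD cells (IDH1 knocked down), 750/well in RPMI with 5% FBS, treated with compound 48 h at 37 degrees C. Viability by CellTiter-Glo luminescence, normalised to DMSO and no-cell wells; concentration-response curves classed.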
KB-3-1 tox – kills parental KB-3-1 adenocarcinoma cells. KB-3-1 viability, CellTiter-Glo ATP luminescence, 72 h. Potency, µM (doses to about 46.1 µM), hits mostly cytotoxic. actives 1.4% (n = 400,000). AID 1347075; further: on the % scale 0 is the no-effect control and ±100 the full control effect; nearly all actives have a fitted effect of over 60% in size
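Here the drug-naive KB-3-1 line serves as comparator for MDR sub-line selectivity; cells received compound titrations, 72 h at 37 °C, then CellTiter-Glo readout.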
TGFb inhibitor – inhibitors of TGF-b signaling | HepG2 CAGA-GFP TGF-b/SMAD3 reporter, GFP fluorescence, 18 h; TGF-beta stimulated, 500 pg/mL final | Potency, µM (top dose mostly 46.1 µM), for inactives: at the highest dose activity, negative = inhibition, hits mostly inhibitors | actives 1.2% (n = 410,000); further: on the % scale 0 is the no-effect control and ±100 the full control effect; nearly all actives have a fitted effect of over 65% in size
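Inhibition of TGF-beta-driven CAGA-GFP reporter expression in HEPG2 cells is measured by cellular GFP fluorescence after 18 h stimulation with 500 pg/mL recombinant TGF-beta in 1% FBS medium at 37 degrees C.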
TGFb CAGA inh – confirmation of TGF-b signaling inhibitors in HepG2 reporter cells | shares compounds with TGFb inhibitor | HepG2 CAGA-GFP TGF-b reporter, GFP fluorescence, 18 h; cells stimulated with TGF-beta, 500 pg/mL | Potency, µM (top dose mostly 46.1 µM), inactives show top-dose activity, negative = inhibition, actives largely listed as inhibitors | actives 63% (n = 1,600); further: on the % scale 0 is the no-effect control and ±100 the full control effect; nearly all actives have a fitted effect of over 65% in size
HepG2 tox-2 – HepG2 cytotoxicity, TGF-b inhibitor counterscreen; Potency, µM (titrated, usually from 46.1 µM), for the others: at the highest dose activity, negative = cytotoxicity, hits mostly inhibitors; HepG2 CAGA-GFP viability, ATP luminescence, 18 h; cells stimulated with TGF-beta, 500 pg/mL; shares compounds with TGFb inhibitor; AID 720535; actives 27% (n = 1,600); further: on the % scale 0 is the no-effect control and ±100 the full control effect; nearly all actives have a fitted effect of over 70% in size
TGFb CCL64 inh – orthogonal confirmation of TGF-b inhibitors in CCL64 cells | shares compounds with TGFb inhibitor | CCL64 CAGA-GFP reporter, TGF-b stimulated, GFP fluorescence, 18 h | Potency, µM (doses to about 46.1 µM), without a hit: top-dose activity, negative = inhibition, hits mostly inhibitors | actives 41% (n = 1,600) | AID 720536; further: nearly all actives have a fitted effect of over 65% in size
COP TGFb inh – validation of TGF-b inhibitors in HepG2 COP promoter reporter; Potency, µM (series often up to 46.1 µM), for the others: at the top dose activity, negative = inhibition, hits mostly inhibitors; shares compounds with TGFb inhibitor; actives 3% (n = 1,600); HepG2 COP-GFP TGF-b reporter, GFP fluorescence, 18 h; cells stimulated by added recombinant TGF-beta; AID 720537; further: nearly all actives have a fitted effect of over 70% in size
* marks the source's active call; other numbers are inactive results; i = inactive; ? = inconclusive; · = no result given; ! = not confirmed by another sample. The call rests on the fitted dose curve; in most records, active means well fitted curve in the direction sought with a large enough effect; inconclusive means small, poorly fitted or top-dose-only effect, or another doubt; inactive means no such curve, though single readings can be large; an effect the other way counts as inactive or inconclusive. Potency means the concentration at half of the fitted maximal effect.

SMILES	HepG2 tox-1	HT1080NT lethal	KB-V1 MDR tox	HT1080 IDH1KD tx	KB-3-1 tox	TGFb inhibitor	TGFb CAGA inh	HepG2 tox-2	TGFb CCL64 inh	COP TGFb inh
CC(C)C[C@@H](CN1CCCC1CN1C(=S)NC[C@@H]1Cc1ccc(O)cc1)N1C[C@H](Cc2ccc(O)cc2)N(CCc2ccccc2)C1=S (stereo partly drawn)	6.31µM*	?	?	?	i	5.62µM*	14.6µM*	?	8.2µM*	-2.8%
COc1ccc(-c2csc3ncnc(N4CCN(C(=O)c5ccco5)CC4)c23)cc1	-3.5%	-20.0%	i	-21.3%	i	?	·	·	·	·
Nc1c2ccccc2nc2ccccc12	12.2%	23.1µM*	2.06µM*!	13µM*	5.17µM*	7.94µM*	9.2µM*	11.6µM*	13µM*	4.7%
CN(CC(=O)Nc1c(Cl)cccc1Cl)C(=O)Cc1ccsc1	-0.2%	-6.3%	i	0.5%	i	1.8%	·	·	·	·
Cc1cccc(-n2c(C)cc(C(=O)C(=O)Nc3ccccc3F)c2C)c1C	-28.3%	·	i	·	i	-17.9%	·	·	·	·
Cc1cccc(NC(=O)Cn2c(=O)n(CC3CCC(C(=O)NCCc4ccccc4)CC3)c(=O)c3ccccc32)c1 (stereo not drawn)	0.0%	·	i	·	i	-17.3%	·	·	·	·
CCOc1ccccc1C(=O)Oc1c(S(=O)(=O)c2ccc(C)cc2)c(C)nn1-c1ccccc1	-65.6%	·	i	·	i	?	·	·	·	·
CCc1cccc(NC(=O)Nc2csc3c2CCCC3)c1	-26.6%	·	i	·	i	?	·	·	·	·
COc1cc(/C=C/C(=O)c2ccc3c(c2)OCCO3)cc(Br)c1OCC(=O)N(C)C	-175.3%	4.61µM*	2.31µM*	3.66µM*	5.17µM*	3.98µM*	3.66µM*	3.26µM*	20.6µM*	-28.8%
O=C(CSc1nc(N2CCCCC2)nc(N2CCCCC2)n1)N1CCN(c2ccccc2)CC1	4.1%	-13.1%	16.4µM*	-11.3%	?	6.31µM*	16.4µM*	-8.4%	?	4.2%
COc1ccc(Cn2c(C(=O)O)c(CNCc3ccccc3F)c3ccc(OC)cc32)cc1	-46.8%	·	·	·	·	·	·	·	·	·
COc1cccc(Nc2nc(NCC3CCCO3)c3ccccc3n2)c1 (stereo not drawn)	10µM*	-18.4%	2.31µM*	?	?	6.31µM*	?	?	20.6µM*	90.7%
Cc1ccc(-c2nc(CSc3nc4ccccc4c(=O)n3CCO)cs2)cc1	9.2%	-26.0%	i	-22.1%	i	-7.0%	·	·	·	·
O=Cc1cn(CC(=O)Nc2ccc3c(c2)OCO3)c2ccccc12	-25.0%	-2.5%	?	0.0%	i	7.08µM*	8.2µM*	3.26µM*	15.2%	34.1%
CC1CN(C(=O)N2CCC(C(=O)N3CCN(c4ccccc4)CC3)CC2)c2cc(Cl)ccc2O1 (stereo not drawn)	-19.8%	·	i	·	i	?	·	·	·	·
COCCCn1c(SCC(=O)Nc2ccc(C)cc2)nc2ccccc2c1=O	-12.5%	-18.2%	?	-20.0%	i	0.0%	·	·	·	·
Cc1cccc(NC(=S)NCCc2ccccc2)n1	-3.5%	-10.3%	?	-11.3%	i	-21.3%	·	·	·	·
CC(=O)Nc1ccc(NC(=O)c2ccc(CN3CCc4ccccc4C3)cc2)cc1	13.5%	?	i	?	i	-9.4%	·	·	·	·
COc1cccc(CNC(=O)CSc2nnc(C)c3c(C)n(-c4ccccc4)nc23)c1OC	-2.0%	·	i	·	i	?	·	·	·	·
Cc1ccc(C(=O)Nc2nc(C)c(C(=O)Nc3ccc4c(c3)CCC4)s2)cc1	-3.3%	2.31µM*	2.91µM*	4.11µM*	20.6µM*	11.2µM*	14.6µM*	?	8.2µM*	22.3%
O=C(O)c1cc(-c2cccs2)nn1-c1cccc(Cl)c1	-16.4%	-8.2%	i	-3.2%	i	-2.3%	·	·	·	·
CNc1nc(NCCOc2ccccc2Cl)c2sccc2n1	-23.7%	?	?	-21.8%	i	?	·	·	·	·
O=C1C=C(NC2=CC3OC(c4ccccc4)OCC3OC2=O)CCC1 (stereo not drawn)	-18.3%	-26.4%	?	20.6µM*	?	10µM*	10.3µM*	?	13µM*	27.2%
Cc1ccc(NC(=S)NNc2ncc(C(F)(F)F)cc2Cl)cc1	-40.5%	?	i	?	?	?	·	·	·	·
CCN(CC)CC(C)(C)C(=O)/C=C/c1ccc(/C=C/C(=O)C(C)(C)CN(CC)CC)cc1	5.01µM*	5.8µM*	i	1.64µM*	?	4.47µM*	3.26µM*	3.26µM*	4.61µM*	?
Cc1cc(NC(=S)NC(=O)C2CC2)ccc1Br	-2.1%	-10.6%	i	-8.1%	i	3.98µM*	0.82µM*	0.461µM*	?	25.1%
